An excerpt weighted towards active compounds, which were near 6% of everything screened.
Tau fluor counter: counter-screen for tau fibril formation inhibitors; tau K18 P301L Alexa594 fluorescence, heparin fibrillization; Potency, µM (top dose mostly 57.7 µM), for the others: top-dose activity change, negative = decrease; 280,000 compounds, 0.93% hits; also: nearly all actives have a fitted effect of over 55% in size
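Human K18 P301L tau (15 uM unlabeled plus 0.24 uM Alexa 594-labeled, final) in 100 mM sodium acetate pH 7 was mixed with compound and 20 uM heparin and incubated 6 hr at 37 C.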
Sfp inh: inhibitors of Bacillus subtilis Sfp phosphopantetheinyl transferase; Biochemical Sfp PPTase activity, qHTS; Potency, µM, for inactives: largest response in the series, negative = inhibition, actives largely listed as inhibitors; 310,000 compounds, 3.5% hits; AID 1490;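 also: the enzyme is Sfp with the accession as filed and its product quenches rhodamine fluorescence; 0% = enzyme reaction without inhibitor and -100% = no enzyme wells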
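Compounds were incubated with enzyme (final 15 nM) for 15 min at room temperature before substrate addition started the reaction. Fluorescence at 525 nm excitation, 598 nm emission was recorded immediately and after 30 minutes.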
VDR inhibitor: inhibitors of human vitamin D receptor. Potency, µM, for inactives: max response, negative = inhibition, actives largely listed as inhibitors. 400,000 compounds, 0.93% hits. VDR-SRC2-3 peptide fluorescence polarization, 2 h. P11473
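Measured by FP: displacement of SRC2-3 coactivator peptide from VDR by library compounds, following a two-hour ambient incubation.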
PLK1 PBD inh: blocks phosphopeptide binding to human PLK1 polo-box domain. Plk1 PBD binding of FITC phosphopeptide, fluorescence polarization. Potency, µM, without a hit: max response, negative = inhibition, most hits filed as inhibitors. 360,000 compounds, 2.8% hits. AID 720504; also: series mostly up to about 57 µM; nearly all actives have a fitted effect of over 65% in size
Target sequence (P53350 whole entry, looked up, the tested form may be a part): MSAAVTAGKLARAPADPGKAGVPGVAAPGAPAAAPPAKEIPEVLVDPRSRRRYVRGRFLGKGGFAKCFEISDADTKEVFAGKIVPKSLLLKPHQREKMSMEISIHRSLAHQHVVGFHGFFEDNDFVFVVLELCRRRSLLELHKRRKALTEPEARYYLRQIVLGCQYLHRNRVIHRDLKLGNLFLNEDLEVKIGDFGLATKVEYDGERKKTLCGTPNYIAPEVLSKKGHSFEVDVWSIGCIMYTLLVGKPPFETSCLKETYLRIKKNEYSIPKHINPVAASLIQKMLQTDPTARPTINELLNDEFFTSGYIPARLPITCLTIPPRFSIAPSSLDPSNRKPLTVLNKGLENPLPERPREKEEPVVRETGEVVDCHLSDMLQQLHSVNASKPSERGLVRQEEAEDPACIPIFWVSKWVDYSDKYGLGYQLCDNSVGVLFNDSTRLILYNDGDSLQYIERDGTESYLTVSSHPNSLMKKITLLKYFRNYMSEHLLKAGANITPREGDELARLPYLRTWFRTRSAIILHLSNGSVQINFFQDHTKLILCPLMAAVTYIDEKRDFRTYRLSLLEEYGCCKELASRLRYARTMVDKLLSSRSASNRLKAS
Tau fibril FP: blocks human tau fibril formation measured by polarization | K18 P301L tau heparin fibrillization, Alexa594 FP, 6 h | Potency, µM (series often up to 57.7 µM), without a hit: at the top dose activity, negative = inhibition, hits mostly inhibitors | 280,000 compounds, 0.39% hits | AID 1468; also: nearly all actives have a fitted effect of over 55% in size
Target sequence (P10636 561-689 P618L limits assumed): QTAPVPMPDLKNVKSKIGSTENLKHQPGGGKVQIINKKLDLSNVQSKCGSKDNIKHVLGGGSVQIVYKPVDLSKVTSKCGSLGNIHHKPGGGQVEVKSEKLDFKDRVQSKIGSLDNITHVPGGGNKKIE
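FP of Alexa 594-tau after heparin (20 uM) induction. Substrate: human K18 P301L, 15 uM unlabeled, 0.24 uM labeled. Buffer 100 mM sodium acetate pH 7. 6 hr, 37 C.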
Tau ThT inhib: blocks human tau fibril formation measured by thioflavin T | P10636 | recombinant tau K18 P301L, heparin-induced fibrillization, ThT fluorescence | Potency, µM (doses to about 57.4 µM), for inactives: at the top dose activity, negative = inhibition, most hits filed as inhibitors | 270,000 compounds, 2.1% hits; also: nearly all actives have a fitted effect of over 55% in size
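Fibril formation assay: tau K18 P301L at 15 uM with trace Alexa 594 label, heparin inducer 20 uM, pH 7 sodium acetate buffer, 37 C for 6 hr; endpoint ThT signal.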
Numbers without * were called inactive; ? = inconclusive; nt = no result given; [ ] = remark or other dose. Calls follow the shape of the dose curve; as a rule, active = well fitted curve in the direction sought with a large enough effect; inconclusive = small, poorly fitted or top-dose-only effect, or another doubt; inactive = no such curve, though single readings can be large; an effect the other way counts as inactive or inconclusive. Unless noted, % is scaled to controls: 0 for no effect and ±100 for the full control effect; potency is read from the fitted curve at half-maximal effect.

SMILES | Tau fluor counter | Sfp inh | VDR inhibitor | PLK1 PBD inh | Tau fibril FP | Tau ThT inhib
CCC(c1nnnn1Cc1ccco1)N(CCc1ccccc1)Cc1cc2cc(C)ccc2[nH]c1=O (stereo not drawn) | -16% | 18µM* | 26% | -3% | 1% | ?
COCCN=C1Sc2nc3ccc(C)cc3cc2CN1Cc1cccs1 | -17% | 22µM* | -15% | -16% | 9% | ?
COc1ccc(CNc2ccc(Br)cc2)cc1 | ? | 56µM* | 3% | 5% | 8% | ?
CCN(CC)C(=O)C1=C(C)N(Cc2ccc(OC)cc2)C(=O)C(CC(=O)NC2CCCCC2)C1 (stereo not drawn) | nt | nt | nt | -8% | nt | nt
CC(C)c1cn(CC[C@@H]2CC[C@@H](NC(=O)C3CCCCC3)[C@@H](CO)O2)nn1 | nt | nt | nt | -4% | nt | nt
C/C(=C(/CCO)SS/C(CCO)=C(\C)N(C=O)Cc1cnc(C)nc1N)N(C=O)Cc1cnc(C)nc1N | nt | -4% | 32µM* | nt | nt | nt
CCOc1ccc(NC(=O)CN2CCN(C3CCCCC3)C(=O)C2=O)cc1 | 3% | nt | 13% | nt | 9% | -7%
COC(=O)c1ccccc1NC(=O)NCc1ccncc1 | 1% | 1% | -2% | 21µM* | 1% | -1%
COc1ccc(C)cc1NC(=O)c1nnn(Cc2cccc(F)c2)c1N | -12% | 13% | 5% | 38µM* | -15% | 7%
C=Cc1ccc(Cn2c(C)c(C(=O)NCCC#N)sc2=O)cc1 | nt | nt | nt | -3% | nt | nt
O=C1NN(c2ccccc2)C(=O)/C1=C\c1cccn1-c1ccc(Cl)c([N+](=O)[O-])c1 | -18% | 4% | -12% | ? | 11% | ?
O=C(/C=C/c1ccccc1Cl)NC1CCCCC1 | nt | 4% | -6% | -19% | nt | nt
COc1ccc(Cl)cc1S(=O)(=O)NC(C)C(=O)NCc1ccncc1 (stereo not drawn) | nt | 7% | -11% | -14% | nt | nt
c1ccc(-c2nc(-c3ccccc3)c(NC3CCCCC3)o2)cc1 | -17% | 15% | ? | nt | -6% | ?
COc1ccc(-c2coc3c(CN4CCCCC4)c(O)c(CN4CCCCC4)c(O)c3c2=O)cc1 | -10% | 16µM* | nt | nt | 9% | ?
COc1ccccc1N=NNc1ccccc1OC | nt | nt | nt | -2% | nt | nt
Cc1nn(-c2ccc(Cl)cc2)c(Cl)c1/C=N/NC(=O)c1ccc(NS(=O)(=O)c2cccs2)cc1 | nt | nt | ? | 24µM* | nt | nt
Cn1cccc1C(=O)N1CCC2(CC1)CCN(c1ccc(-c3ccccc3)cc1)CC2 | nt | 1% | -4% | nt | nt | nt
CCOC(=O)c1c(-c2ccc(-c3ccccc3)cc2)csc1NC(=O)CNCCN(C)C | nt | 40µM* | 3% | ? | nt | nt
CCOc1ccc(/C=C/C(=O)c2ccccc2)cc1OC | 5% | -21% | 79µM* | -3% | 7% | ?
COc1ccc2[nH]cc(CCNc3cc(-c4ccc(C(=O)N(C)C)cc4)ncn3)c2c1 | nt | 7% | -11% | nt | nt | nt
O=C(NCc1ccncc1)C1CCCCC1 | 10% | 21% | -26% | 27µM* | 3% | 0%
COc1cc(/C=C2/SC(=Nc3ccc(O)cc3)NC2=O)ccc1O | ? | -12% | -7% | 26% | ? | 4.5µM*
COc1ccc(NC(=O)c2cc(-c3ccccc3Cl)no2)cc1 | -13% | 10% | -7% | -7% | -7% | -21%
O=C(NCc1ccc(F)cc1)c1ccc(N2CCOCC2)c([N+](=O)[O-])c1 | nt | 10% | -17% | -2% | nt | nt
SMILES | Tau fluor counter | Sfp inh | VDR inhibitor | PLK1 PBD inh | Tau fibril FP | Tau ThT inhib
O=c1[nH]c2ccccc2nc1/C=C/c1ccc(Cl)cc1 | -7% | 10% | 22µM* | 3.4µM* | -8% | ?
Cc1ccc(-n2nc(C(=O)N3CCC(C)CC3)c(=O)n(C)c2=O)cc1 | -1% | nt | 7% | nt | -3% | -2%
Cc1c(Cl)cccc1NC(=O)CCN1CCC(C(N)=O)CC1 | nt | 8% | -14% | 1% | nt | nt
Cc1ccc(C(=O)/C=C/Nc2ccccn2)cc1 | nt | nt | -10% | -6% | nt | nt
O=C(/C=C/c1ccc(Cl)c(Cl)c1)N1CCOCC1 | nt | 19% | -13% | -4% | nt | nt
CN(C(=O)Cn1nc(C(=O)O)c2ccccc2c1=O)C1CCCCC1 | nt | nt | -1% | 0% | nt | nt
FC(F)Sc1ccc(N=C2NN=C(c3ccc4c(c3)OCCO4)CS2)cc1 | ? | 0% | -18% | -30% | 1% | ?
COc1ccc(-c2nc(=S)[nH][nH]2)cc1 | 2% | ? | 79µM* | ? | -2% | -8%
Cc1cccc(-c2nnc(SCc3cc(=O)c4cccc(Cl)c4[nH]3)n2C)c1 | -3% | nt | 5% | nt | -5% | -4%
O=C(CCS(=O)(=O)c1nc(-c2ccc3c(c2)OCO3)cc(C(F)(F)F)n1)Nc1ccccc1F | -15% | nt | 40µM* | nt | -2% | -4%
Cc1[nH]nc(-c2ccc(O)cc2O)c1-c1ccc(Cl)cc1 | 22µM*[quencher] | 17% | -14% | -9% | ? | -16%
Cc1[nH]c2ccccc2c1/C=N/Nc1nc(Nc2ccc(F)cc2)nc(N2CCOCC2)n1 | 32µM*[quencher] | 21% | 1% | ? | ? | 28µM*
CCOC(=O)c1sc(=S)n(CC)c1N | -10% | 3% | 6% | -20% | 1% | -6%
Cc1nn(-c2ccc(N3CCCC3)nn2)c(C)c1CCC(=O)N1CCN(c2ccccc2)CC1 | 1% | nt | 1% | nt | 1% | ?
O=C(O)/C=C/c1ccc([N+](=O)[O-])o1 | -4% | 12% | 2% | ? | -3% | -7%
Cc1ccc(S(=O)(=O)NNC(=O)c2cccs2)c(C)c1 | -6% | 13% | 3% | 2% | -1% | -5%
Brc1ccc(-c2csc(N/N=C/c3ccco3)n2)cc1 | 18µM*[quencher] | 6% | -5% | -2% | -13% | 16µM*
COc1ccccc1-c1nnc(C2CCN(C(=O)c3cccc(C)c3)CC2)o1 | -9% | nt | 1% | nt | -5% | -10%
Cc1ccccc1CS(=O)(=O)Cc1ccc(C(=O)NCCc2ccccc2)o1 | -5% | 12% | -17% | 30µM* | -1% | 2%
CC1(C(=O)NCc2ccc(C(F)(F)F)cc2)CCN1C1Cc2ccccc2C1 (stereo not drawn) | nt | nt | nt | -3% | nt | nt
COc1ccc(OC)c(NC(=O)CSc2nnc(C3CCCCC3)n2-c2ccccc2)c1 | -6% | 3% | -14% | 27µM* | 7% | -6%
O=c1c2cc(F)ccc2sn1-c1ccccc1Cl | nt | nt | nt | 2.7µM* | nt | nt
Cc1ccccc1C(=O)Nc1cc(S(=O)(=O)N2CCCCC2)ccc1N1CCN(C)CC1 | 0% | -4% | 8% | 6µM* | 0% | -4%
CCOC(=O)c1nnc(-c2ccccc2)nc1Sc1c(Cl)cccc1Cl | ? | -7% | -9% | -21% | -6% | 11µM*
O=S(=O)(c1ccc(SCc2c(F)cccc2Cl)nc1)N1CCCC1 | nt | nt | nt | 0% | nt | nt

Screens (PubChem)
